Data on 31 compounds can be found in PubChem BioAssay.

SMILES strings stand for the structures. Activity calls are given as the source filed them.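 How the source made its calls: active means primary screen hit whose fluorescence ratio, in both repeats, exceeds the weak agonist control mean by 3 SD; inactive means the rest.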

In the assay the test system is TRPC4 (transient receptor potential cation channel C4 beta), mouse. Description: positive allosteric modulators of mouse TRPC4, confirmation, cell-based, second round, Fluo-4, HEK293 TRPC4beta/mu-opioid, 1 µM (AID 2554). The settings on record: DAMGO EC20, Fluo-4 calcium flux, at 1 µM; active compounds read high.
Take `Clc1ccc(OCC#CCN2CCCC2)cc1`: the potentiation was 30% (active).

Take `CN(CCOc1ccc(C=C2C(=O)NC(=O)NC2=O)cc1)c1ccccn1`: the result was inactive.

With `CCN1CC2C3CCC(C)(O3)C2C1` (stereo unspecified), the outcome was inactive.

With `CC(C)CNc1c2c(nc3ccccc13)CCC2`, the result was inactive.

With `COC(=O)C1=C(c2cc3ccccc3s2)C[C@@H]2CC[C@H]1N2C(=O)NCCO`, the outcome was inactive.

As for `Cc1ccc(-c2cc(-c3ccccc3)cc(-c3ccccc3)[n+]2-c2ccccc2)cc1`, the result was inactive.

For `Nc1ccccc1-[n+]1c(-c2ccccc2)cc(-c2ccccc2)cc1-c1ccccc1`, the potentiation is 27% (active).

`Clc1ccc2c(c1)C(c1ccccc1Cl)=NCc1nnc(N3CCN(CCOc4ccccc4)CC3)n1-2`: the outcome was inactive.

Consider `Cc1ccccc1CN1CCNCC1`, for which the result was inactive.

Regarding `CN1CCN(Cc2cc(=O)n3ccsc3n2)CC1`, the result was inactive.

With `CCC1=Nc2cc(C(=O)N3CCC4(CC3)OCCO4)ccc2Sc2ccc(Br)cc21`, the result was inactive.

Consider `CCCCN1C(=O)NC(=O)C2(Cc3c(nc4c(C)cccn4c3=O)N3CCc4ccccc4C32)C1=O` (stereo unspecified), for which the outcome was inactive.

As to `C=CCOC(=O)C1=C(C)OC(N)=C(C#N)[C@@]12C(=O)N(CC(N)=O)c1ccccc12`, the outcome was inactive.

As for `FC(F)(F)c1ccc(CN2CCNCC2)cc1`, the potentiation was 26% (active).

Turning to `Clc1ccc(N2CCNCC2)nn1`, the potentiation was 14% (active).

Regarding `O=[N+]([O-])c1ccc(N2CCNCC2)cc1N1CCCCCC1`, the outcome was inactive.

In the case of `C#CCN1C(=O)C2(C(C#N)=C(N)OC(C)=C2C(=O)OCc2ccccc2)c2ccccc21` (stereo unspecified), the result was inactive.

For the compound `Cc1ccc(-c2nc(N(C)C3CCN(C)CC3)c3ccccc3n2)cc1`, the potentiation was 14% (active).

As to `c1ccc2nc(OCCN3CC3)ccc2c1`, the result was inactive.

Turning to `Cc1cc(OC(C)C(=O)NCc2ccncc2)c2c3c(c(=O)oc2c1)CCCC3` (stereo unspecified), the outcome was inactive.

As for `CCNCCNc1ccc([N+](=O)[O-])c2cccnc12`, the potentiation is 11% (active).

In the case of `CN(C)CCn1cnc2ccccc21`, the result was inactive.

With `COC(=O)C(O)(c1ccc(NC(=S)NC(=O)c2ccc(Cl)cc2Cl)c(C)c1)C(F)(F)F` (stereo unspecified), the result was inactive.

In the case of `COc1ccc(C(=O)C2CN(C)CC2c2ccc(Cl)cc2)cc1` (stereo unspecified), the outcome was inactive.

As for `CC(Cc1ccccc1)NCC(=O)Nc1cc(N(C)C)nc2ccccc12` (stereo unspecified), the outcome was inactive.

Regarding `Nc1c([N+](=O)[O-])cc(F)c(N2CCNCC2)c1Br`, the result was inactive.

As to `Oc1c(Br)cc(Br)cc1CN1CCN(Cc2ccccc2)CC1`, the result was inactive.

Take `CCNc1cc(N2CCNCC2)ccc1[N+](=O)[O-]`: the potentiation is 35% (active).

On to `CCn1ccnc1CN1CCCC(C(=O)c2cccc(C(F)(F)F)c2)C1` (stereo unspecified), for which the outcome was inactive.

Regarding `CCc1ccc(OCCCN=C(C)c2c(O)n(C)c(=O)n(C)c2=O)cc1`, the outcome was inactive.

Consider `Cc1cccc(N=Cc2c(O)n(-c3ccccc3C)c(=O)[nH]c2=O)c1`, for which the outcome was inactive.
